PAFAH2 inh: PAFAH2 enzyme inhibitors, primary screen, biochemical, fluorescence polarization, human; AID 492956, 2010; inhibition, % at 3.39 µM; Platelet-activating factor acetylhydrolase 2, cytoplasmic (Homo sapiens), Q99487; recombinant PAFAH2, FP-rhodamine activity probe; actives 0.99% (n = 340,000);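 active means inhibition above the mean over all tested compounds plus 3 SD, cut at about 30% in these data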;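 further: inhibitors block probe labeling of enzyme so polarization drops; 0% = enzyme with DMSO and 100% = wells lacking PAFAH2 protein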
pPAFAH inh: pPAFAH enzyme inhibitors, primary screen, biochemical, fluorescence polarization, human; Platelet-activating factor acetylhydrolase (Homo sapiens), Q13093; recombinant pPAFAH, FP-rhodamine probe fluorescence polarization; inhibition, % at 3.39 µM; actives 1.5% (n = 330,000); AID 463082, 2010;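 active means inhibition above the mean inhibition across the screen plus 3 SD, cut at about 25% in these data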;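 further: inhibitors block binding of the rhodamine activity-based probe so polarization drops; 0% = enzyme with DMSO and 100% = wells lacking pPAFAH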
PAFAH1B2 inh: PAFAH1B2 enzyme inhibitors, primary screen, biochemical, fluorescence polarization, human; AID 492953, 2010; actives 1.2% (n = 340,000); inhibition, % at 3.39 µM; Platelet-activating factor acetylhydrolase IB subunit alpha2 (Homo sapiens), P68402; recombinant PAFAH1B2, FP-rhodamine activity probe;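 active means inhibition above the mean of all tested compounds plus 3 SD, cut at about 24% in these data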;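 further: 0% = enzyme with DMSO and 100% = wells lacking PAFAH1B2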
PAFAH1B3 inh: PAFAH1B3 enzyme inhibitors, primary screen, biochemical, fluorescence polarization, human; Platelet-activating factor acetylhydrolase IB subunit alpha1 (Homo sapiens), Q15102; AID 492972, 2010; actives 0.28% (n = 340,000); recombinant PAFAH1B3, FP-rhodamine probe; inhibition, % at 3.39 µM;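 active means inhibition above the screen-wide average of all tested compounds plus 3 SD, cut at about 25% in these data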;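 further: 0% = enzyme with DMSO only and 100% = wells lacking PAFAH1B3 protein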
Target sequence (Q15102 whole entry, looked up): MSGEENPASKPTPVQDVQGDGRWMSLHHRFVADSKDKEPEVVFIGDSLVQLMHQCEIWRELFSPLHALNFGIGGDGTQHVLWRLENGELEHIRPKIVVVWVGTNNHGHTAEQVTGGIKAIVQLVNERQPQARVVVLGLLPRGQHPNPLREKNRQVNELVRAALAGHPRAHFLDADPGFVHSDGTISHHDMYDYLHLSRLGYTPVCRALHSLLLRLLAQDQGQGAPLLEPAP
Fam108B inh: mouse Fam108B serine hydrolase inhibitors, primary screen, counter-screen for RBBP9 inhibitor project, biochemical, fluorescence polarization; recombinant Fam108B, FP-Rh probe fluorescence polarization; inhibition, % at 9.51 µM; actives 0.33% (n = 300,000); AID 1947, 2009;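 active means inhibition above the screen mean inhibition plus 3 SD, computed separately per campaign, cut at about 18% in these data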;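 further: inhibitors lower polarization as less probe binds the enzyme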
PME-1 primary: PME-1 inhibitors via competitive probe labeling, primary screen, biochemical, fluorescence polarization, FP-Rh probe, HTS | Protein phosphatase methylesterase 1 (Homo sapiens), Q9Y570 | recombinant PME-1 | inhibition, % at 5.9 µM | actives 0.53% (n = 320,000) | AID 2130, 2009;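 active means inhibition above the campaign mean of all compounds plus 3 SD, cut at about 26% in these data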;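 further: competitive labeling of PME-1 active site by serine hydrolase directed probe; 0% = PME-1 with DMSO and 100% = wells lacking PME-1 enzyme; inhibitors block probe labeling so polarization falls and inhibition rises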
Target sequence (Q9Y570 whole entry, looked up): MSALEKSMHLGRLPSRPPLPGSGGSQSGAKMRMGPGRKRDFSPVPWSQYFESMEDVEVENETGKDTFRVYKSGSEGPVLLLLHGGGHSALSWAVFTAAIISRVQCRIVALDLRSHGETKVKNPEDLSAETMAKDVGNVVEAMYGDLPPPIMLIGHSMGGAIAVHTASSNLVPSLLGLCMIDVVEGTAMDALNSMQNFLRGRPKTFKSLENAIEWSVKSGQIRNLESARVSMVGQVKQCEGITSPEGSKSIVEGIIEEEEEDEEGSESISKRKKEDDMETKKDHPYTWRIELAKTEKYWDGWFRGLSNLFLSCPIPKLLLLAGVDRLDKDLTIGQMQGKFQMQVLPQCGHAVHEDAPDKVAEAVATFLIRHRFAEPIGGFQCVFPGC
The depositor's hits bear a star; / = no result shown. Sampled rows, rich in hits. Any-hit rate of the full collection: about 2.9%.

SMILES	PAFAH2 inh	pPAFAH inh	PAFAH1B2 inh	PAFAH1B3 inh	Fam108B inh	PME-1 primary
CCCc1c(C(=O)Nc2ccc(C(F)(F)F)cc2)cnn1-c1ccccc1	1.4	-4.0	0.7	7.6	2.8	-2.8
COc1cccc(NC(=O)Nc2ccc3c(c2)N(C)C(=O)CS3)c1	1.1	11.3	2.2	11.9	15.1	32.3*
O=C(COC(=O)c1ccccc1Br)NCCc1ccc(F)cc1	-5.1	7.8	-0.1	1.7	1.9	4.5
COc1ccc(OC)c(-c2csc(NC(=O)CSc3ccc(Br)cc3)n2)c1	-15.0	2.2	4.4	-34.0	16.9	-0.8
O=C(COC(=O)C(Cc1ccccc1)NC(=O)c1ccco1)NC1CC1 (stereo not drawn)	4.0	6.2	1.3	-1.7	3.1	-3.4
COc1ccccc1CNS(=O)(=O)c1csc(C(N)=O)c1	-5.7	3.7	8.0	-0.3	1.5	2.8
COC(=O)CCCC1=CC2=CC(=O)C(C)(OC(=O)C3CCCC3)C(=O)C2=CO1 (stereo not drawn)	1.1	31.9*	6.5	-0.5	-1.6	-0.2
O=C(O)c1cccc2cc(-c3ccccc3)oc(=O)c12	4.7	3.6	1.6	7.0	-3.4	-2.7
Cc1cccc(C)c1NS(=O)(=O)c1ccc(NC(=O)c2ccc(Cl)c([N+](=O)[O-])c2)cc1	-41.7	-24.1	-1.7	2.0	-9.8	33.3*
O=C(OCC#CCSc1nnc(-c2cccc3ccccc23)o1)c1cc2ccccc2o1	-2.6	2.7	3.7	1.9	/	/
Cc1ccc(C(=O)CSC2=C(C#N)C(c3ccco3)C3=C(CCCC3=O)N2)cc1 (stereo not drawn)	0.4	14.0	0.1	16.2	-1.5	32.3*
COc1ccc2[nH]c(C(=O)N/N=C/c3ccc(OC)c(O)c3)cc2c1	-7.7	5.9	6.1	4.8	12.9	25.6
CCOC(=O)CSc1ncnc2c1cnn2-c1ccc(C)cc1C	3.6	1.7	-1.3	-5.1	3.3	-0.5
O=C(O)c1cccc(NS(=O)(=O)c2ccc3nnn(O)c3c2)c1	-2.1	1.7	0.6	8.3	4.6	0.1
CN1CCc2c(sc(NC(=O)C3CCCCC3)c2C(N)=O)C1	0.5	-0.3	7.0	-9.4	-6.1	-6.0
Oc1ccc(NCc2ccccc2OCc2ccccc2F)cc1	4.1	31.4*	4.1	11.0	10.2	25.5
OCC[C@H]1C[C@H](O)[C@@H](O)[C@]2(OCCc3ccccc32)O1	7.5	25.6*	-0.4	6.7	-0.9	-1.7
CC(C)CNC(=O)CSc1ccc(Cl)cc1	2.5	2.8	25.8*	-1.8	2.8	-6.2
O=C(COC(=O)c1ccc(Br)o1)Nc1ncc([N+](=O)[O-])s1	24.8	26.6*	5.7	16.6	/	6.1
COc1ccc(N=Nc2nc3ccc(Br)cc3n2C)cc1	-3.9	13.2	5.5	5.7	3.3	41.4*
Cn1nnnc1SCCNS(=O)(=O)c1ccccc1	-3.3	7.6	1.3	-3.0	0.9	0.4
COc1ccc(NS(=O)(=O)c2ccc(C(=O)N(C)Cc3ccc(C)o3)cc2)cc1	0.1	31.7*	4.2	8.7	/	/
CNC(=O)C(=O)Nc1nc(C23CC4CC(CC(C4)C2)C3)cs1	4.7	-4.8	25.8*	10.2	-3.0	-3.5
Nc1ccc(N=Nc2ccccc2)c2cccnc12	8.7	27.9*	4.4	13.4	14.8	24.5
CC1=NN(C(N)=S)C(=O)C1N=Nc1c(C)cc(C)cc1C (stereo not drawn)	1.8	2.3	0.6	2.2	1.6	-4.8
SMILES	PAFAH2 inh	pPAFAH inh	PAFAH1B2 inh	PAFAH1B3 inh	Fam108B inh	PME-1 primary
COc1ccc(N=Nc2ccc(O)c3ncccc23)cc1	-3.8	30.9*	-2.8	7.5	3.5	8.0
Cc1ccccc1NS(=O)(=O)c1ccc(NC(=O)c2nc3ncccn3n2)cc1	4.3	29.1*	-3.5	20.3	0.2	13.7
CC[C@@]1(C(=O)OC)N[C@H](CN(C)C(=O)C2CCCCC2)[C@@H]2C(=O)N(Cc3ccccc3)C(=O)[C@@H]21	2.0	-5.5	5.0	6.5	/	/
CC(C)(C)N1OC2CC1c1nc3ccccc3n1C2 (stereo not drawn)	4.0	1.5	5.1	-8.5	3.9	5.0
CCOc1cc(Br)cc(/C=C2\SC(=Nc3ccccc3)NC2=O)c1O	11.9	24.6*	6.0	6.7	-0.7	-1.8
O=C(NNC(=O)C12CC3CC(CC(C3)C1)C2)c1ccccc1O	63.3*	4.8	35.9*	13.8	/	-2.4
COC(c1ccccc1)c1nnc(CCC(=O)N2CCN(Cc3cccs3)CC2)o1 (stereo not drawn)	-1.9	4.4	7.6	4.4	-0.7	-4.2
COc1ccc(/C=C(\NC(=O)c2ccccc2)C(=O)N/N=C/c2sccc2C)cc1	1.1	2.9	6.1	-1.2	-6.5	-0.5
O=S(=O)(Nc1ccc2cn[nH]c2c1)c1ccc(Cl)cc1	17.1	1.4	31.5*	11.5	-4.6	-1.1
COc1ccc(Sc2ccc(/C=C3\C(=O)NN(c4ccccc4)C3=O)o2)cc1	33.6*	29.1*	42.1*	14.9	8.6	10.3
Cc1nn(CC(=O)Nc2c(F)cc(F)cc2Br)c(=O)c2cccn12	-8.3	5.7	-3.1	4.6	0.0	-3.6
O=C(CCNC(=O)c1ccc([N+](=O)[O-])cc1)N/N=C/c1ccc(F)cc1	5.2	7.9	8.8	4.1	3.5	5.7
N=c1sc2ccccc2n1-c1ccccc1	1.5	1.4	1.6	-1.0	-0.6	0.6
CC1CCN(S(=O)(=O)c2ccc(NC(=O)C3CC3)cc2)CC1	-5.0	5.0	25.3*	0.5	-1.4	1.7
Cn1c(=O)n(CCCOc2ccc(Br)cc2)c2ccccc21	3.6	32.4*	5.1	-7.9	1.1	-7.7
Cc1cc(C)c(NC(=O)CNC(=O)COC(=O)/C=C/c2cccs2)c(C)c1	8.1	26.8*	5.2	8.0	-3.2	2.2
COc1ccccc1CNC(=O)CSc1ccsc1[N+](=O)[O-]	7.0	5.4	-3.5	-0.8	1.8	2.8
O=C(CN(Cc1ccccc1)S(=O)(=O)c1ccc2c(c1)OCCO2)N/N=C/c1ccc(F)cc1	-5.4	33.0*	-1.2	2.6	-16.9	-20.7
COc1ccc(-c2noc(CSc3nnc(CCc4ccccc4)n3-c3ccccc3)n2)cc1OC	-2.3	5.8	-4.6	-2.3	7.4	9.1
COc1ccc(NC(=O)c2cc3ccccc3cc2O)cc1	7.7	32.0*	2.5	10.6	6.7	3.2
